We go through 23 compounds from PubChem BioAssay (Tox21).

Assay [1] has as its target Retinoic acid receptor RXR-alpha (Homo sapiens) (UniProt P19793). Description: qHTS assay to identify small molecule agonists of the RXR signaling pathway (AID 1159527; calls by dose curve; also: nearly all actives have a fitted effect of over 35% in size; also: potency is read from the fitted curve at half-maximal effect). In a few lines: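 Compounds in DMSO were added to RXR-alpha-UAS-bla HEK 293T cells kept in 2% charcoal-stripped serum, and incubated 16 hr at 37 C with 5% CO2. Reporter signal came from a 2 hr B/G FRET substrate step.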
(In general: qHTS replaces the single test concentration by a dilution series.)

Assay [2] is described as follows: qHTS assay to identify small molecule agonists of the RXR signaling pathway - cell viability counter screen (AID 1159529).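 Also: HEK 293T cells carrying an RXR-alpha UAS beta-lactamase reporter; nearly all actives have a fitted effect of over 50% in size.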 The essentials:
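Counter screen: CellTiter-Glo luminescence. Cells: RXR-alpha-UAS-bla HEK 293T. Medium: 2% charcoal-stripped FBS. Treatment: 16 h, 37 C. Reagent incubation: 30 min, RT.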

Assay [3] is described as follows: qHTS assay to identify small molecule antagonists of the retinoid acid receptor (RAR) signaling pathway - cell viability counter screen (AID 1159551). Also: nearly all actives have a fitted effect of over 35% in size. The essentials:
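C3RL4 cells were seeded overnight at 37 C, then treated with compounds plus 1 uM (final) retinol for 6 h at 37 C. Viability was read as ATP by CellTiter-Glo luminescence after 30 min at room temperature.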

Assay [4] is described as follows: qHTS assay to identify small molecule antagonists of the retinoic acid receptor (RAR) signaling pathway (AID 1159552; also: nearly all actives have a fitted effect of over 50% in size). In a few lines: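 Antagonism of retinol-induced RARE reporter activity was measured in C3RL4 cells. Exposure to compounds and 1 uM final retinol lasted 6 hr at 37 C, with luminescence as endpoint.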
Assay [5] can be described thus: qHTS assay to identify small molecule agonists of the retinoic acid receptor (RAR) signaling pathway (AID 1159553). Also: potency is read from the fitted curve at half-maximal effect. The following applies: C3RL4 RARE luciferase reporter, agonist, 6 h; activation: at 73.3 µM (top of the series). In a few lines: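 C3RL4 cells carrying a RARE luciferase reporter were plated overnight at 37 C, then exposed to compounds in DMSO for 6 hr at 37 C and 5% CO2. Luminescence was read 30 min after luciferase reagent addition at room temperature.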

For assay [6], the target named is Luciferin 4-monooxygenase (Photinus pyralis) (UniProt P08659). Description: qHTS assay to identify small molecule inhibitors of firefly luciferase (AID 1224835). Also: nearly all actives have a fitted effect of over 25% in size. Also: potency is read from the fitted curve at half-maximal effect. The essentials:
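Quantitative HTS format; KM concentrations of both substrates. Purified P. pyralis FLuc activity quantified from luminescence images.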

Assay [7] can be described thus: qHTS assay to identify small molecule agonists of the constitutive androstane receptor (CAR) signaling pathway - cell viability counter screen (AID 1224836). Also: nearly all actives have a fitted effect of over 45% in size. The essentials:
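Double-stable HepG2 hepatoma cells (hCAR plus CYP2B6-2.2kb) are treated for 23 h at 37 C with test compounds in 15-point concentration series. PK11195 at 0.75 uM final is co-added. Cell viability is quantified by CellTiter-Fluor.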

A short description of assay [8]: qHTS assay to identify small molecule antagonists of the constitutive androstane receptor (CAR) signaling pathway - cell viability counter screen (AID 1224837). Also: nearly all actives have a fitted effect of over 45% in size. The essentials: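 HepG2 cells stably expressing hCAR and a CYP2B6-2.2kb reporter were plated and pre-incubated 4 hr at 37 C/5% CO2, then given compounds at 15 concentrations plus 50 nM CITCO (final). After 23 hr, viability was read by CellTiter-Fluor fluorescence.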

For assay [9], the target named is Nuclear receptor subfamily 1 group I member 3 (Homo sapiens) (UniProt Q14994). Description: qHTS assay to identify small molecule antagonists of the constitutive androstane receptor (CAR) signaling pathway (AID 1224838). Also: nearly all actives have a fitted effect of over 40% in size. In a few lines: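 HepG2 cells stably co-transfected with hCAR and a CYP2B6-2.2kb luciferase reporter were seeded 4 h before compound addition at 15 concentrations. Cells were stimulated with 50 nM CITCO (final) for 24 h at 37 C; luciferase luminescence was then read.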
Nuclear receptor subfamily 1 group I member 3 (Homo sapiens), sequence (Q14994 whole entry, looked up): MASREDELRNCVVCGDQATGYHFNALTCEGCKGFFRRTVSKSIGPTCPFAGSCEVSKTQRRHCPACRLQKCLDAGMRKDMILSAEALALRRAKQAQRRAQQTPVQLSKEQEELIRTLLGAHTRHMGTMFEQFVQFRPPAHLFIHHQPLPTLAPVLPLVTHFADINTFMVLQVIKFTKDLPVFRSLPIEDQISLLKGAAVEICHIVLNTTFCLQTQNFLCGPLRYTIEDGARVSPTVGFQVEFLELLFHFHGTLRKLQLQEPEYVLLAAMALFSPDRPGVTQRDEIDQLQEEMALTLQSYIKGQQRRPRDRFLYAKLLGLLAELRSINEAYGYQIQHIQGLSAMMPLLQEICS

Assay [10] is described as follows: qHTS assay to identify small molecule antagonists of the estrogen related receptor (ERR) signaling pathway from Tox21 library - cell viability counter screen (AID 1224834). Also: nearly all actives have a fitted effect of over 30% in size. Also: potency is read from the fitted curve at half-maximal effect. In a few lines: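 ERR reporter cells were plated 6 h before compound addition, then exposed to test compounds in DMSO for 17.5 h at 37 C. Viability was read as CellTiter-Fluor fluorescence after a 30-minute incubation at 37 C.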

SMILES strings stand for the structures. Records with an inconclusive call do not appear. A number with no mark means an inactive call. Calls of active or inactive are those of the source. Unless noted, calls follow the shape of the dose curve; as a rule, active = well fitted curve in the direction sought with a large enough effect in the repeat runs; inconclusive = weak or mixed curves; inactive = no such curve, though single readings can be large; an effect the other way counts as inactive or inconclusive.
% is scaled to controls: 0 for no effect and ±100 for the full control effect.

Luciferin 4-monooxygenase (Photinus pyralis), sequence (P08659 whole entry, looked up): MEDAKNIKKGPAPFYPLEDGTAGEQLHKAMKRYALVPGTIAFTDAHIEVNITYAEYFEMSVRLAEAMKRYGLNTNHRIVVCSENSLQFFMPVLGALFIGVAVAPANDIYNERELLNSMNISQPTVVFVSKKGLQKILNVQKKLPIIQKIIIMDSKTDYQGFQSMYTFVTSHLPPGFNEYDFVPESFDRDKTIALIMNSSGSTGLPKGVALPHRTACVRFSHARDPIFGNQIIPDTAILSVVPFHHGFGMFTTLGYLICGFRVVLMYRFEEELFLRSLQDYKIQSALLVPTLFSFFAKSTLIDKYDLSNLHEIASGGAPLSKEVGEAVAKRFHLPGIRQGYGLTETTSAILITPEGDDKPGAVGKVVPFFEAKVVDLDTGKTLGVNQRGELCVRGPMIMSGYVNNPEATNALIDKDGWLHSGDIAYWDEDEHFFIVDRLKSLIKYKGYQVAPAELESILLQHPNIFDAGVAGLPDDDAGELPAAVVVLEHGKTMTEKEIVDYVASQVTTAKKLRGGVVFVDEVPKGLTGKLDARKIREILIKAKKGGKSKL
Retinoic acid receptor RXR-alpha (Homo sapiens), sequence (P19793 whole entry, looked up): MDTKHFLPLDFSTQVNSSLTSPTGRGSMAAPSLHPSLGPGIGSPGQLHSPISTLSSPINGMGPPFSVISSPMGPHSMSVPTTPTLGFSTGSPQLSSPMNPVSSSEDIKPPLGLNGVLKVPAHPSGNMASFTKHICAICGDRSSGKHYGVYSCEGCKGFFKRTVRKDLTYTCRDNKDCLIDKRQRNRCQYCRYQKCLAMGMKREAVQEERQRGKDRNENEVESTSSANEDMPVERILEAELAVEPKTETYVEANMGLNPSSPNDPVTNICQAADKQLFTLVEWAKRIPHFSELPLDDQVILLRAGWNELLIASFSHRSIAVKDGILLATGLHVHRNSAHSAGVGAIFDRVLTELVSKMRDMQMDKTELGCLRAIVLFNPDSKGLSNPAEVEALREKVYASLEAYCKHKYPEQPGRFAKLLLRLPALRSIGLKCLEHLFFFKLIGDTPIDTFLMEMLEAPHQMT

Regarding `CCN(CCO)c1cccc(C)c1`, the Potency result in assay [1], in assay [4], in [5], in [6], in assay [8] and in [9] was “inactive” each time. For the same compound, the outcome in assay [2], in assay [3] and in [7] was inactive.

Regarding `CCCCCCCC[Si](OCC)(OCC)OCC`, the Potency entry in assay [1], in [4], in assay [5], in assay [6] and in [8] was “inactive” each time. The call in [2], in [3] and in [7] was inactive.

As to `CCCCCCCCOC(C)=O`, the Potency result in assay [1], in assay [4], in assay [5], in [6] and in [8] was “inactive” in each case. The call in assay [2], in [3] and in assay [7] was inactive.

Take `CC1=NN(c2ccc(S(=O)(=O)O)cc2)C(=O)C1N=Nc1ccccc1` (stereo not drawn): the Potency result in assay [1], in assay [4], in [5] and in assay [9] was “inactive” each time. Besides, the result in [2] and in [3] was inactive. Also, the Potency in assay [10] was 54.5 µM (active); in assay [6], 71 µM (active).

For `CCNC(=O)/C=C/c1cccc(Br)c1`, the Potency entry in [1], in [4], in [10], in assay [8] and in [9] was “inactive” throughout. In addition, the call in assay [2], in assay [3] and in assay [7] was inactive. Moreover, the Potency in assay [5] is 15 µM (active).

With `O=CO`, the activation is 1.02% [at 6.98 µM] in assay [1] and -3.33% [at 8.36 µM] in [5]. Also, the activity change, negative = cytotoxicity in assay [2] is 0.323% [at 6.97 µM]; in assay [3], 2.98% [at 8.39 µM]; in [8], -0.437% [at 8.39 µM]. In addition, the activity, negative = inhibition is -7.08% [at 8.39 µM] in [4] and -2.01% [at 8.39 µM] in assay [9]. The viability change, negative = cytotoxic is -0.634% [at 8.39 µM] in assay [10] and 2.87% [at 8.39 µM] in [7].

Take `Cc1cccc(C(=O)O)c1[N+](=O)[O-]`: the Potency result in assay [1], in [4], in assay [5], in assay [10], in assay [8] and in assay [9] was “inactive” throughout. Also, the call in assay [2], in assay [3] and in assay [7] was inactive.

As for `CC(C)(c1ccc(Oc2ccc3c(c2)C(=O)OC3=O)cc1)c1ccc(Oc2ccc3c(c2)C(=O)OC3=O)cc1`, the Potency in assay [1] was 13.7 µM (active). Further, the compound was called inactive in assay [2], in [3] and in assay [7]. Besides, the Potency result in assay [4], in assay [5], in assay [10], in assay [8] and in assay [9] was “inactive” throughout.

As for `COc1ccc(N=Nc2cc(C)c(N=Nc3ccc(S(=O)(=O)O)cc3)cc2OC)cc1`, the Potency result in [1], in [4], in [5] and in assay [9] was “inactive” in each case. Besides, the outcome in [2] and in [3] was inactive. The Potency was 19.3 µM (active) in [10] and 44.8 µM (active) in assay [6].

`CC(C)COC(=O)/C=C/c1ccccc1`: the Potency entry in [1], in [4], in assay [8] and in assay [9] was “inactive” in each case. The compound was called inactive in assay [2], in assay [3] and in assay [7]. Besides, the Potency in [5] is 30.6 µM (active); in [6], 7.1 µM (active).

Regarding `O=C(O)CCNC(=O)c1ccccc1`, the Potency result in assay [1], in [4], in assay [5], in assay [6] and in assay [8] was “inactive” each time. The outcome in assay [2], in assay [3] and in [7] was inactive.

On to `C=CCOCC(O)CCl` (stereo not drawn), for which the Potency entry in [1], in [4], in assay [5], in assay [6] and in [8] was “inactive” each time. Further, the compound was called inactive in [2], in assay [3] and in assay [7].

Turning to `CCS(=O)(=O)CCn1c([N+](=O)[O-])cnc1C`, the Potency result in assay [1], in assay [4], in [5], in [6], in assay [8] and in assay [9] was “inactive” each time. The compound was called inactive in [2], in [3] and in [7].

In the case of `Cc1cc(O)c2c(c1)C(=O)c1cccc(O)c1C2=O`, the Potency result in assay [1], in [4], in assay [5], in assay [6] and in assay [8] was “inactive” each time. Besides, the result in assay [2], in assay [3] and in assay [7] was inactive.

On to `C=CCOC(=O)c1ccc(C(=O)OCC=C)c(C(=O)OCC=C)c1`, for which the Potency result in assay [1], in assay [4], in assay [5], in assay [10], in assay [8] and in [9] was “inactive” in each case. The call in assay [2], in [3] and in [7] was inactive.

For the compound `Nc1nc(=O)n([C@@H]2O[C@H](CO)[C@@H](O)[C@@H]2F)cc1I`, the Potency entry in [1], in assay [4], in assay [5], in [6] and in assay [8] was “inactive” in each case. Further, the compound was classed as inactive in assay [2], in assay [3] and in assay [7].

Take `O=S1(=O)CCCC1`: the Potency entry in assay [1], in assay [4], in assay [5], in [10], in assay [6] and in assay [8] was “inactive” in each case. For the same compound, the Potency entry in assay [9] was “inactive”. For the same compound, the outcome in [2], in assay [3] and in assay [7] was inactive.

For `CC(=O)c1ccc2c(c1)CCCC2`, the Potency result in [1], in assay [4], in assay [5], in assay [10], in assay [8] and in assay [9] was “inactive” each time. Moreover, the result in [2], in assay [3] and in assay [7] was inactive.

Take `CCOC(=O)CCCCCCCCC(=O)OCC`: the Potency entry in assay [1], in assay [4], in assay [5], in assay [6], in [8] and in [9] was “inactive” each time. In addition, the compound was classed as inactive in assay [2], in assay [3] and in assay [7].

Turning to `COc1cc([N+](=O)[O-])ccc1N`, the Potency entry in [1], in assay [4], in assay [5], in assay [6] and in assay [9] was “inactive” throughout. Also, the call in assay [2] and in assay [3] was inactive. Further, in assay [10], the Potency was 24.3 µM (active).

Consider `Nc1ccc(C(=O)OCC(O)CO)cc1` (stereo not drawn), for which the Potency entry in assay [1], in assay [4], in assay [5], in assay [6] and in assay [8] was “inactive” in each case. Also, the outcome in assay [2], in assay [3] and in assay [7] was inactive.

`C[C@@H]1C[C@H]2[C@@H]3C[C@H](F)C4=CC(=O)C=C[C@]4(C)[C@@]3(F)[C@@H](O)C[C@]2(C)[C@@]1(O)C(=O)CO`: the Potency entry in assay [1], in [4], in assay [5], in assay [10], in assay [8] and in assay [9] was “inactive” each time. The result in [2], in assay [3] and in assay [7] was inactive.

For the compound `O=C1c2ccccc2-c2ccccc21`, the Potency result in assay [1], in assay [4], in assay [5], in assay [10], in assay [8] and in assay [9] was “inactive” in each case. The call in assay [2], in [3] and in [7] was inactive.
